Compound activity (PubChem)
In the library only some 7.8% were active in any assay of this set; here they are far more common.
Bst PK mod = Pyruvate Kinase | purified pyruvate kinase, luminescence ATP production; ribose 5-phosphate activator present at AC10 | Potency, µM | 51,000 tested, 1.2% active | AID 361, 2006; in the data active = potency below about 11 µM; inconclusive = mostly about 12 µM to 25 µM;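 the screen sought inhibitors and activators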
FLuc inh = qHTS Assay for Inhibitors of Firefly Luciferase. AID 411, 2009. 72,000 tested, 2.2% active. Luciferin 4-monooxygenase (Photinus pyralis), P08659. Potency, µM (titrated, usually from 57.1 µM), actives largely listed as inhibitors. purified firefly luciferase, luminescence, 8 min; also: nearly all actives have a fitted effect of over 40% in size
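qHTS concentration-response profiling: light output of P. pyralis luciferase with luciferin and 10 uM ATP, imidazole buffer pH 7.2. Read by luminescence after 8-min room-temperature incubation.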
Tau fil binding = qHTS Assay for Tau Filament Binding; AID 596, 2007; Potency, µM (highest dose often 57.1 µM); recombinant tau filaments, thioflavin S fluorescence, 15 h; filaments grown with octadecylsulfate alongside compound; 71,000 tested, 2% active; Microtubule-associated protein tau (Homo sapiens), P10636;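 also: actives lower thioflavin S fluorescence by blocking filaments or displacing dye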
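Recombinant tau protein (human, 1 uM final) plus 30 uM ODS in HEPES pH 7.4 with NaCl, DTT and thioflavine S. Compound present from the start; fluorescence at 510 nm after 15 h, 37 C.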
TSHR agonist = qHTS Assay for Agonists of the Thyroid Stimulating Hormone Receptor; AID 926, 2007; 73,000 tested, 0.48% active; Thyrotropin receptor (Homo sapiens), P16473; Potency, µM (doses to about 57.1 µM), actives largely listed as activators; HEK293-CNG-TSHR cells (CNG channel as cAMP sensor), membrane potential dye, cAMP; active = well fitted activation curve with a large enough effect in the main read-out, with a control signal flat, not every such curve was filed as active; inconclusive = small, poorly fitted or top-dose-only effect, or a change in a side signal; inactive = no such curve, though single readings can be large or run the other way; reference of the percent scale not stated here;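 also: the control signal comes from parental cells without the receptor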
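HEK 293 cells stably expressing TSHR and a modified CNG channel, with CNG-only parental cells as counterscreen, were preloaded 60 min at room temperature with membrane potential dye containing 100 uM RO 20-1724. Compound exposure was 30 min, and depolarization was read as fluorescence at 590 nm.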
ALOX15 inhib = qHTS Assay for Inhibitors of 15-hLO (15-human lipoxygenase); Polyunsaturated fatty acid lipoxygenase ALOX15 (Homo sapiens), P16050; 74,000 tested, 1.4% active; purified 15hLO-1, xylenol orange hydroperoxide absorbance; Potency, µM (series often up to 57.1 µM), actives largely listed as inhibitors; AID 887, 2007; also: nearly all actives have a fitted effect of over 55% in size
Target sequence (P16050 whole entry, looked up): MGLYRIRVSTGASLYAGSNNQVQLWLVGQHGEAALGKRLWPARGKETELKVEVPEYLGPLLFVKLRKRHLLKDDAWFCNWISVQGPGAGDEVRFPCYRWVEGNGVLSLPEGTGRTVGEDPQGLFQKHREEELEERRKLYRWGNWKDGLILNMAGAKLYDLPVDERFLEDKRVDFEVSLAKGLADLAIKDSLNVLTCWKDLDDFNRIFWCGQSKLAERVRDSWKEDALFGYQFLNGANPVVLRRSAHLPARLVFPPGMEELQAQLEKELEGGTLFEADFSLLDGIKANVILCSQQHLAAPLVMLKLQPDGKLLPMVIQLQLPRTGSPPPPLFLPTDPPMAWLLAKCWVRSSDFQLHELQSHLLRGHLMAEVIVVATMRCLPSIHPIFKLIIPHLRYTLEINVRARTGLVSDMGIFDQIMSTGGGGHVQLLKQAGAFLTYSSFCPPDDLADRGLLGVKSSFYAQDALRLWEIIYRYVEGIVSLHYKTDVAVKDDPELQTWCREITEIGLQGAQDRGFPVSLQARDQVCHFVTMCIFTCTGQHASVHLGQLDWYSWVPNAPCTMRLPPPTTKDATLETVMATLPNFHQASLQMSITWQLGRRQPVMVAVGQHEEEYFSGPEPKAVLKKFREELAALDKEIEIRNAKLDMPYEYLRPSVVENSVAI
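Purified human 15hLO-1 (40 nM final) in 25 mM Hepes pH 7.5, 0.01% Triton X-100 was preincubated with compound 15 min at room temperature, then reacted 6 min with 50 uM arachidonic acid; hydroperoxide detected by Fe-XO, 573/405 nm absorbance ratio.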
HEK293 cAMP ctrl = qHTS Assay for Agonists of the Thyroid Stimulating Hormone Receptor: Activators of Intracellular cAMP Concentrations in Parental HEK 293; parental HEK293 CNG cAMP sensor, membrane potential fluorescence; Potency, µM (doses to about 57.1 µM), actives largely listed as activators; 73,000 tested, 2.5% active; also: nearly all actives have a fitted effect of over 55% in size
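Parental HEK 293 cells stably expressing a modified CNG channel (no TSHR) report cAMP rise as membrane depolarization. Membrane potential dye with 100 uM RO 20-1724 was loaded for 60 min at room temperature, then compound added for 30 min; fluorescence read at 590 nm.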
A number is an active result; i = inactive; ? = inconclusive; nt = not tested or not shown; [ ] = dose if it differs, or a comment. Unless noted, calls follow the shape of the dose curve; as a rule, active = well fitted curve in the direction sought with a large enough effect; inconclusive = small, poorly fitted or top-dose-only effect, or another doubt; inactive = no such curve, though single readings can be large; an effect the other way counts as inactive or inconclusive.

SMILES | Bst PK mod | FLuc inh | Tau fil binding | TSHR agonist | ALOX15 inhib | HEK293 cAMP ctrl
CCc1ccc(OC(=O)c2ccn(CC)n2)cc1 | ? | 13µM | i | i | i | i
C/C(=N/NC(=O)c1ccncc1)c1ccccc1Cl | nt | i[11.4 µM] | i[11.4 µM] | i[11.4 µM] | i[11.4 µM] | i[11.4 µM]
CN(C)CCC[C@@H]1c2ccccc2Oc2ccc(C(F)(F)F)cc21 | nt | i[11.4 µM] | i[11.4 µM] | i[11.4 µM] | i[11.4 µM] | i[11.4 µM]
COc1ccc(O)c(C(=O)CC(=O)c2ccccc2)c1 | nt | 20µM | ? | i | i | i
Cc1nnc(SCC(=O)Nc2nccs2)s1 | i | i | i | i | i | i
COc1ccc(Cn2c3nc4ccccc4nc3c3c(=O)n(Cc4ccco4)c(C)nc32)cc1 | i | i | ? | ? | i | ?
COCC1C2CC[C@H]3C(OCc4ccc(OC)cc4)OC[C@]4(C)[C@H]3C2=C(CN4C(=O)OC(C)(C)C)[C@H](C)C1COC (stereo partly drawn) | nt | nt | i | i | nt | i
N#CC1=C(N)Oc2n[nH]c(-c3cccs3)c2C1c1ccoc1 (stereo not drawn) | nt | i | i | i | 10µM | i
COc1ccc2c(c1)c1nnc(SCC(=O)N3C(C)CCCC3C)nc1n2C (stereo not drawn) | nt | i | 13µM | i | i | i
O=C1c2ccccc2N2C(=O)c3ccccc3C2N1O (stereo not drawn) | i | i | i | i | i | i
COc1ccc(/C=N/NC(=O)c2cc(-c3ccc(Cl)cc3)n[nH]2)cc1OC | nt | nt | nt | i | i | i
O=C(O)CC(c1ccccc1)c1ccccc1 | i | i | i | i | i | i
CCOc1ccc(C(C)=O)cc1CSc1nnc(-c2cccs2)n1CC1CCCO1 (stereo not drawn) | i | i | i | ? | i | 10µM
Cc1ccc2c(c1)N(CC(=O)NCCN1CCOCC1)C(=O)CO2 | nt | i | i | i | i | i
O=C(O)CCN1Cc2ccccc2C1=O | i | i | i | ? | 20µM | ?
CCOC(=O)CC(=O)CSc1nc(N)c(C#N)c(-c2ccc(F)cc2)c1C#N | i | i | nt | nt | nt | nt
COc1ccccc1-c1nccc(NCc2cccs2)n1 | nt | i[2.29 µM] | i | ? | 10µM | ?
O=c1c[n+](CCCC[n+]2cc(=O)o[nH]2)[nH]o1 | nt | i[11.4 µM] | i[11.4 µM] | i[11.4 µM] | i[11.4 µM] | i[11.4 µM]
COc1cccc(CNC2CCCC2)c1 | nt | i | i | i | i | i
Fc1ccccc1CSc1nnc(-c2cnccn2)n1Cc1ccco1 | i | i | i | ? | i | 25µM
COC(=O)C1CCN(c2cc(=O)n(-c3ccc(OC)cc3)c(=O)[nH]2)CC1 | nt | i | i | i | i | i
O=C(CSc1nnc(-c2cnccn2)n1Cc1ccco1)c1ccc2ccccc2c1 | ? | i | i | ? | i | ?
O=C(CSc1nc2ccccc2c(=O)n1Cc1ccco1)NCc1ccccc1 | i | i | i | ? | i | 25.1µM
CC(C)CC(c1nnnn1CC1CCCO1)N1CCN(c2cccc(Cl)c2)CC1 (stereo not drawn) | i | i | i | ? | i | 12.6µM
O=C(COc1cccc2cccnc12)Nc1nccs1 | i | 16µM | i | i | i | i
SMILES | Bst PK mod | FLuc inh | Tau fil binding | TSHR agonist | ALOX15 inhib | HEK293 cAMP ctrl
FC(F)(F)c1ccccc1-c1nccc(NCc2cccs2)n1 | nt | i[2.29 µM] | i | ? | i | ?
O=C(Nc1ccc(Cl)cc1)c1ccc2c(c1)OCO2 | nt | 4µM | i | i | i | i
O=C(CSc1nnc(C2CCCCC2)n1Cc1ccccc1)NCc1ccco1 | i | i | i | ? | i | 12.6µM
Clc1ccc(Cl)c(-c2nn3c(COc4ccccc4)nnc3s2)c1 | i | i | i | ? | 10µM | ?
Cc1cc(C)n(-c2ccc(C(=O)Nc3ccc4c(c3)OCCO4)cc2)n1 | i | 13µM | i | i | i | i
O=C(CNC(=O)c1ccco1)OCC(=O)c1ccc2c(c1)CCCC2 | i | 2µM | i | i | i | i
CC(=O)Nc1ccc(-c2nc3c(C)cccc3[nH]2)cc1 | nt | 3.2µM | i | i | i | i
COC(=O)CC1C(C)(C)C(=O)C2CC3=C(CC[C@]4(C)C3=CC(=O)OC4c3ccoc3)[C@@]1(C)C2=O (stereo partly drawn) | nt | nt | nt | nt | i | nt
